A selection: hits, their analogues and other compounds. The true share with any hit is near 2.3%.
M1 PAM parental = nonselective calcium activators in parental CHO-K1 cells, primary screen, counter-screen for M1 PAM project, cell-based, Fluo-8 calcium fluorescence, full deck, 1536-well. ATP EC20; 0% at ATP EC20, 100% at ATP max. activation, % at 3 µM. 360,000 tested, 0.02% active;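 active means activation above the run cutoff, the mean activation of all test compounds plus 3 SD, cut at about 40% in these data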;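 further: peak over basal fluorescence ratio in a 140 s read after ATP addition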
CHO-K1 Ca ag = counter-screen for M1 agonists: effect in parental CHO-K1 cells. activation, % at 3 µM. 360,000 tested, 0.48% active. Fluo-8 calcium fluorescence; scaled to maximal ATP response, vehicle zero; in the data active means activation above about 15%;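 further: untransfected CHO-K1 host cells lacking M1 receptor as counterscreen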
M1 ag = human M1 muscarinic receptor agonists, primary screen, Fluo-8 calcium fluorescence, CHO-K1 cells, HTS; Muscarinic acetylcholine receptor M1 (Homo sapiens), P11229; CHO-K1 hM1, agonist mode; 0% DMSO, 100% acetylcholine EC100; activation, % at 3 µM; 360,000 tested, 0.33% active;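 active means activation above the run's mean compound activation plus 3 SD, cut at about 16% in these data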;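 further: peak over basal fluorescence ratio within a 140 s kinetic read after compound addition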
Target sequence (P11229 whole entry, looked up): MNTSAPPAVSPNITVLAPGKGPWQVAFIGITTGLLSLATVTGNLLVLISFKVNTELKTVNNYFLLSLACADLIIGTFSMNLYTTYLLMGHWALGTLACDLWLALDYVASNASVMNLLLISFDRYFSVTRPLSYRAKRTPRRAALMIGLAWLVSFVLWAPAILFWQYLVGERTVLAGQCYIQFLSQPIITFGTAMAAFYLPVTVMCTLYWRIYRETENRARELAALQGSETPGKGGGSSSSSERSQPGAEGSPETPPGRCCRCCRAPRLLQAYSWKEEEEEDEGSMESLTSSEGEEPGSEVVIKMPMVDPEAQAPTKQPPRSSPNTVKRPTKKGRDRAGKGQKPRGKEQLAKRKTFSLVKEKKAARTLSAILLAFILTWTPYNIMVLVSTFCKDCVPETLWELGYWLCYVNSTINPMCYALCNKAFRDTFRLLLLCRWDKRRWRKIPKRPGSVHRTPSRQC
M1 antag = human M1 muscarinic receptor antagonists, primary screen, CHO-K1 cells, Fluo-8 calcium fluorescence, 1536-well; Muscarinic acetylcholine receptor M1 (Homo sapiens), P11229; CHO-K1 hM1, ACh EC80 antagonist; inhibition, % at 3 µM; 360,000 tested, 1.3% active; AID 588852, 2011;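 active means percent inhibition above its own plate's cutoff, namely the mean of that plate's compound wells plus 3 SD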;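 further: peak over basal fluorescence ratio during 140 s after agonist addition; 0% = ACh EC80 plus DMSO and 100% = DMSO alone without agonist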
CHRM1 PAM = human M1 muscarinic receptor positive allosteric modulators, primary screen, CHO-K1 cells, Fluo-8 calcium fluorescence, 1536-well; CHO-K1 hM1, ACh EC20; 0% = ACh EC20, 100% = maximal ACh; activation, % at 3 µM; 360,000 tested, 0.088% active; in the data active means activation above about 19%, passing the limit was not always enough
CHO-K1 Ca antag = M1 antagonist counterscreen hit in parental CHO-K1 cells; ATP-induced calcium, Fluo-8 fluorescence; inhibition, % at 3 µM; 360,000 tested, 0.6% active; AID 602250;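 active means inhibition above a per-plate cutoff, the plate's mean sample inhibition plus 3 SD, cut at about 24% in these data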;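 further: 0% = DMSO plus EC80 ATP and 100% = DMSO alone without ATP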
Starred values were filed as active, the others as inactive; . = not tested or not shown; ! = not confirmed by another sample.

SMILES	M1 PAM parental	CHO-K1 Ca ag	M1 ag	M1 antag	CHRM1 PAM	CHO-K1 Ca antag
CC(Oc1ccc(Br)cc1)C(=O)Nc1nnc(C2CC2)s1 (stereo not drawn)	21.5	12.7	17.8*	-8.6	6.1	-6.8
COc1ccc(-c2ccnc3nc(N4CCOCC4)nn23)cc1	-7.3	-0.3	-1.2	3.4	-3.3	24.3*
CCOc1ccccc1-c1ccc2nccn2c1	-8.2	1.5	-8.6	61.3*	-30.2	-10.8
CN(C)CCCN(C(=O)CCc1ccccc1)c1nc2c(F)cccc2s1	20.5	17.9*	-7.1	-10.6	7.5	0.5
COc1ccc(C2=NS(=O)(=O)N(C)C(C(=O)N3CCc4ccccc4C3)=C2)cc1OC	13.6	7.6	-0.6	25.3*	-18.7	11.0
CC1(C)C2CC=C(/C=N/NC(=S)Nc3cccnc3)C1C2 (stereo not drawn)	15.2	16.1*	-4.7	1.5	0.1	13.6
O=C(NNC(=O)c1cc(-c2ccccc2)nc2ccccc12)Nc1cccc(Cl)c1	9.9	3.7	-1.3	25.1*	-11.3	6.8
CCOC(=O)[C@]12CCC=C1N(Cc1ccc3c(c1)OCO3)C(=O)[C@H](CC(=O)N1CCN(C(=O)c3ccco3)CC1)C2	18.1	1.5	.	.	.	-24.8
CC(=O)C1=C(C)NC(=S)NC1c1cc([N+](=O)[O-])ccc1O (stereo not drawn)	0.1	16.8*	-1.2	-12.5	7.5	-6.6
COc1ccc(C(=O)NNC(=S)NC(=O)c2ccc(OC)cc2)cc1	1.0	34.2*	23.4*	11.4	-13.4	6.3
CCOC(=O)c1ccccc1NC(=S)N1CCN(C(=O)c2ccco2)CC1	-8.7	4.2	-2.8	-0.2	-2.3	-1.9
CCN=C1SC(C(=O)Nc2cccc(C)c2)CC(=O)N1CC (stereo not drawn)	5.4	4.3	3.1	32.9*	-10.5	15.2
CCOC(=O)C1CCCN(C/C(O)=C(\C#N)c2nc(-c3ccccc3)cs2)C1 (stereo not drawn)	25.2	2.3	56.0*	21.6	-23.8	-23.0
CCN1C(=O)C(CC(=O)Nc2ccccc2Cl)N(NC(=O)c2cccc(F)c2)C1=S (stereo not drawn)	16.5	4.3	-0.9	-3.7	4.2	-14.8
CCOC(=O)c1cc2sccc2n1CC(=O)OC(C)C	-10.5	-1.2	-4.3	-50.1	18.6*	-27.1
COc1cc2c(cc1OC)C(=O)N1[C@H]3c4ccccc4OC[C@@H]3[C@H](c3ccccc3)[C@]1(C)C(=O)N2	14.2	2.4	-4.0	0.3	4.3	-11.2
COc1cccc(-c2ccccc2C2=CC(=O)CC(C)(C)C2=O)c1	8.7	-0.4	-6.6	-0.9	-4.7	3.1
Cc1cc([N+](=O)[O-])ccc1NC(=O)C(C)NC1CCCCC1 (stereo not drawn)	11.8	0.5	-3.0	-2.0	2.6	-6.2
Cc1ccc(NC(=O)CN2CCCN(S(=O)(=O)c3ccc(Br)s3)CC2)cc1	-13.4	-0.1	-4.4	15.3	-6.9	23.8*
Cc1ccc(NC(=O)COC(=O)Cc2ccccc2)cc1S(=O)(=O)N1CCOCC1	17.8	2.9	-2.3	-5.2	6.2	-10.6
Nn1cnc2c(c1=O)C1(CCCCC1)Cc1ccccc1-2	24.1	0.1	-7.9	-7.1	14.3	-6.8
CCOC(=O)c1c(C)nc2sc(C(=O)Nc3ccc(OC)cc3)c(N)c2c1-c1ccc(OC)cc1	-6.4	0.1	-1.9	12.9	-3.7	13.7
CCOC(=O)Cc1csc(SCC(=O)Nc2cc(Cl)ccc2Oc2ccccc2)n1	1.1	7.0	-2.2	28.7	-11.4	28.6*
COc1cccc(Cn2cc(N)cn2)c1	0.9	-0.1	-11.7	-3.3	1.4	-4.7
Cc1c(OCC(=O)N2CCC(C(=O)O)CC2)ccc2c3c(c(=O)oc12)CCCC3	-11.4	0.3	0.2	-3.5	1.0	2.2
SMILES	M1 PAM parental	CHO-K1 Ca ag	M1 ag	M1 antag	CHRM1 PAM	CHO-K1 Ca antag
OCC[C@@H]1C[C@H](O)[C@@H](O)[C@]2(OCc3cc(Cl)ccc32)O1	0.4	-0.2	-2.0	4.8	5.8	21.4
O=C(NC1CC(=O)N(c2ccc3c(c2)OCCO3)C1)N1CCCCC1 (stereo not drawn)	1.4	0.5	-3.5	-6.0	6.0	-8.1
CCOC(=O)[C@@H]1[C@H]2COc3cc(OC)ccc3[C@H]2N2C(=O)N(c3ccc(OC)cc3)C(=O)[C@]12C	25.5	0.7	-1.4	-4.3	7.0	-13.3
O=C(NC(Cc1ccc2c(c1)OCO2)C(=O)NC(Cc1ccccc1)C(=O)O)c1ccccc1 (stereo not drawn)	-5.9	-0.2	-3.0	3.7	3.1	24.7*
Cc1ccc(C(=O)N/C(=C/c2cccnc2)C(=O)N2CCCCCC2)cc1	8.7	0.4	-0.2	-17.9	10.8	46.8*
CCOC(=O)c1csc(-c2ccc(COC(=O)c3ccccc3)o2)n1	5.4	2.0	-5.5	0.3	-3.7	-5.2
O=S(=O)(c1ccc(=S)[nH]c1)N1CCN(Cc2ccccc2)CC1	7.3	0.3	-1.7	7.7	-5.7	-10.7
CCN(c1ccccc1)S(=O)(=O)c1ccc(C(=O)NCC(c2ccccc2OC)N2CCCC2)cc1 (stereo not drawn)	8.8	3.0	-6.7	9.4	-10.5	-8.1
Cc1nnc(NC(=O)c2sc3nc(-c4cccs4)cc(C(F)(F)F)c3c2N)s1	1.2	19.7*	51.6*	39.2*	-22.5	22.4
O=C1Nc2ccc(Br)cc2/C1=C/C(=O)c1ccc2c(c1)OCO2	-1.3	2.2	10.3	15.2	7.6	11.8
N#CCCN1CCN(C(=S)c2ccc(-c3ccc(Cl)cc3)o2)CC1	-6.3	-0.6	-5.8	0.4	-8.4	26.6*
C[N+]1(CC(=O)Nc2ccccc2Cl)CCN(C(=O)c2cccs2)CC1	15.7	0.3	-4.8	33.3*	-12.2	-19.1
N#CC(=C=[N-])c1nc2ccccc2nc1-[n+]1cccc(NC(=O)c2cccs2)c1	13.0	0.5	-1.4	-13.8	7.4	-14.6
CN(C)C(=O)c1cccc(-c2cnc3cccnn23)c1	2.1	0.6	-2.8	-8.9	5.5	-2.1
Cc1ccc(-c2c(C(=O)N/N=C/c3ccc(C)o3)nnn2-c2nonc2N)cc1	16.5	0.4	-3.3	-1.2	0.5	-0.9
CC1CCN(CCCCOc2ccccc2Br)CC1	19.7	0.5	-10.1	10.1	-12.5	-6.2
O=C(NC(=S)NCC1CCCO1)c1ccc(Cl)cc1Cl (stereo not drawn)	20.4	15.2*	-5.5	-3.0	1.4	-4.1
Fc1ccc(CNCc2ccc3c(c2)OCO3)cc1	-9.2	0.0	-1.3	-12.9	13.0	10.3
Cc1ccc(S(=O)(=O)N(CC(=O)N/N=C/c2cccc(Cl)c2)c2cccc3cccnc23)cc1	-9.7	0.2	-3.4	-2.8	-5.1	24.0*
N#CC1=C(N)OC2=C(C(=O)CCC2)C1c1ccc2c(c1)OCO2 (stereo not drawn)	13.2	0.2	-8.6	3.7	-3.0	1.9
COc1ccc(CCN(C)C(=O)c2cc(-c3ccccc3)nc3ccc(C)cc23)cc1OC	-21.6	3.0	-2.5	12.3	-1.6	1.5
O=C(CC(=O)N/N=C/c1ccccc1)NCc1ccccc1	2.6	17.3*	-5.5	14.3	-6.0	15.9
FC(F)(F)c1ccc(CN2C[C@@H]3C(c4ccc(C(F)(F)F)cc4)C4(c5cccnc5)CC3(C4)[C@H]2c2ccccc2)cc1 (stereo partly drawn)	6.9	0.8	-8.2	-5.8	2.1	-9.4
O=C(Nc1cccc(C(F)(F)F)c1)C1CCN(S(=O)(=O)c2ccc(N3CCCC3=O)cc2)CC1	2.2	16.0*	1.6	33.1	-7.8	21.7

Bioassay records (PubChem)
